The whole screen tested about 340,000 compounds, of which about 1,000 (0.29%) were called active. No stated cut-off is given here; in the data, inconclusive means inhibition above about 27% without an active follow-up result; inactive means below that. These entries were drawn from the full list. Results with a measured potency or affinity are listed apart.
Assay: NS1A inhibition, H1N1 influenza, cell based functional assay (AID 504329)
Conditions: percent inhibition, at 12.5 µM, active compounds read high
For CCc1nc2ccccc2n1Cc1cc(=O)n2cc(C)ccc2n1, the inhibition was -1.64% (inactive). With CCOc1ccc(NC(=S)N2CCN(S(=O)(=O)c3ccccc3)CC2)cc1 the inhibition was 24.8% (inactive). In the case of Cc1nnc(N/N=C/c2ccccc2O)n1N, the inhibition is reported as 9.93% (inactive). For CC(C)(C)c1nnc(N/N=C/c2ccccc2)n(N)c1=O, the inhibition was -3.79% (inactive). For CC(C)(C)c1nnc(N/N=C/c2ccc(O)cc2)n(N)c1=O, the inhibition was 6.15% (inactive). With CC(C)(C)c1nnc(N/N=C/c2ccc(Br)cc2)n(N)c1=O the inhibition was -5.94% (inactive). In the case of CCc1nnc(N/N=C/c2cc(C)c(C)cc2C)n1N, the inhibition is reported as -3.56% (inactive). With CCc1nnc(N/N=C/c2ccccc2F)n1N the inhibition was -9% (inactive). With Cc1ccc(CN2CCC(n3nccc3NC(=O)CCOc3ccccc3)CC2)cc1C the inhibition was -4.94% (inactive). For CCN1CCN(C(c2cc(OC)ccc2OC)c2nnnn2Cc2ccccc2)CC1 (stereo not given), the inhibition was -5.45% (inactive). In the case of Cc1cn(CC(=O)NCc2ccc3c(c2)OCO3)c(=O)[nH]c1=O, the inhibition is reported as 0.05% (inactive). With Cc1ccc(C(=O)COC(=O)CNC(=O)c2cccs2)cc1C the inhibition was 3.9% (inactive). In the case of Cc1ccc(CS(=O)Cc2ccc(C(=O)NCCc3ccccc3)o2)cc1 (stereo not given), the inhibition is reported as 3.5% (inactive). In the case of COc1ccc(N2CCN(C(=O)c3c(C)nn(-c4ccccc4)c3C)CC2)cc1, the inhibition is reported as 1.11% (inactive). In the case of COc1ccc(C(=O)Nc2ccc(Cl)cc2C(=O)N2CCCC(C)C2)cc1OC (stereo not given), the inhibition is reported as -10.1% (inactive). With O=S1(=O)[C@H]2CC3O[C@]2(C[C@@H]3c2ccc(F)cc2)CN1Cc1ccc(Cl)cc1 the inhibition was -1.02% (inactive). For COc1cc(C(=O)NC2CCN(Cc3nnnn3Cc3cccs3)CC2)cc(OC)c1OC, the inhibition was -19% (inactive). For CCCNc1ncnc2onc(C)c12, the inhibition was -5.28% (inactive). With O=C(Nc1ccncc1)c1cc2ccccc2cc1O the inhibition was -5.8% (inactive). In the case of Oc1cc(Nc2ccccc2)cc2cccnc12, the inhibition is reported as 3.79% (inactive). With Oc1cc(NCc2ccc(Cl)cc2)cc2cccnc12 the inhibition was -7.85% (inactive). In the case of c1ccc(-c2csc(Nc3cccnc3)n2)nc1, the inhibition is reported as 14.1% (inactive). With Clc1cnc(Nc2cccnc2)c(Cl)c1 the inhibition was -6.41% (inactive). In the case of Oc1cc(NCc2ccc(F)cc2)cc2cccnc12, the inhibition is reported as -7.28% (inactive). In the case of CC(=O)c1ccccc1OCC(O)CN1CCN(c2ccccn2)CC1 (stereo not given), the inhibition is reported as -18.6% (inactive). In the case of CCOc1ccccc1N(CC(=O)Nc1ccccc1C(=O)N1CCOCC1)S(C)(=O)=O, the inhibition is reported as -12.1% (inactive). With COC(=O)c1ccccc1NC(=O)Nc1cccnc1 the inhibition was -5.77% (inactive). In the case of CCOP(=O)(OCC)C(NC(=O)Nc1ccc(Cl)cc1)C(N)=O (stereo not given), the inhibition is reported as -4.5% (inactive). In the case of COc1cccc2cc(C(=O)NCC3CCCO3)c(=O)oc12 (stereo not given), the inhibition is reported as 6.96% (inactive). For COc1ccc(/C(O)=C2\C(=O)C(=O)N(CCN3CCOCC3)C2c2ccccc2OC)cc1 (stereo not given), the inhibition was -5.93% (inactive). In the case of CCc1cccc(NC(=O)CSCc2cc(=O)[nH][nH]2)c1, the inhibition is reported as 4.49% (inactive). With Cc1cnc(-n2c(=S)[nH]c3ccccc3c2=O)s1 the inhibition was -7.74% (inactive). With O=C(NCc1cc(C(F)(F)F)ccc1F)C1CCC(=O)N(C2CC2)C1 (stereo not given) the inhibition was -6.88% (inactive). In the case of Nc1ccc(N2CCN(c3ccc(F)cc3)CC2)cc1, the inhibition is reported as -1.58% (inactive). With CCN1CCN(c2ccc(N)cc2)CC1 the inhibition was 11.3% (inactive). With N#Cc1ccc(C(=O)Nc2cc(C3CC3)nn2-c2ccccc2)cc1 the inhibition was -9.27% (inactive). In the case of CC[n+]1c(C)sc2c3ccsc3ccc21, the inhibition is reported as 2.89% (inactive). For Cn1c(SCC(=O)Nc2ccc(C(N)=O)cc2)nc2c(c1=O)SCC2, the inhibition was -1.68% (inactive). With Oc1ccccc1N=N/C(=N/Nc1ccccc1O)c1ccccc1 the inhibition was -1.57% (inactive). For Oc1ccccc1N=Nc1ccccc1O, the inhibition was 21.9% (inactive). In the case of CC(=O)NC1C(Oc2ccccc2C)OC2COC(c3ccco3)OC2C1O (stereo not given), the inhibition is reported as -4.4% (inactive). In the case of Cc1ccn(CC(=O)N2CCCC(C(=O)c3cccc4ccccc34)C2)n1 (stereo not given), the inhibition is reported as 1.06% (inactive). With Cc1ccc(N2CC(C(=O)N3CCC(C(=O)NCCCOC(C)C)CC3)CC2=O)cc1 (stereo not given) the inhibition was -11.9% (inactive). For O=C(COc1ccc(F)cc1)N/N=C/c1cccc2cccnc12, the inhibition was -1.12% (inactive). With COc1ccc(OCC(=O)N/N=C/c2cccc3cccnc23)cc1 the inhibition was 27.8% (inactive). In the case of COc1cccc(/C=N/NC(=O)COc2cccc3cccnc23)c1O, the inhibition is reported as -3.74% (inactive). In the case of Cc1ccccc1OCC(=O)N/N=C/c1cccc2cccnc12, the inhibition is reported as 11.7% (inactive). With Cc1ccc(C(F)(F)F)cc1NC(N)=S the inhibition was 5.01% (inactive). In the case of COc1ccc(/C=N/Nc2nncn2N)cc1Br, the inhibition is reported as 9.22% (inactive). With Nn1cnnc1N/N=C/c1ccc(Cl)cc1Cl the inhibition was -12.4% (inactive). With Cc1ccc(N(C)S(=O)(=O)c2ccc3[nH]cc(C(=O)NCCCN4CCOCC4)c(=O)c3c2)cc1C the inhibition was 4.79% (inactive). With Cc1cc(=O)[nH]c(N/N=C/c2ccccc2C(F)(F)F)n1 the inhibition was -5.35% (inactive). For Nc1ccc(N=Nc2ccccc2)c2ccccc12, the inhibition was -3.26% (inactive). For Nc1ccc(N=Nc2ccccc2)c(N)n1, the inhibition was 18% (inactive). In the case of COCCn1c(CN2CC(C)CC(C)C2)nc2c1c(=O)n(C)c(=O)n2C (stereo not given), the inhibition is reported as 3.18% (inactive). With CN(C)c1ccc(/C=C/c2cc[n+](C)cc2)cc1 the inhibition was 7.63% (inactive). In the case of CN(C)c1ccc(/C=C/c2nc3ccccc3s2)cc1, the inhibition is reported as -0.93% (inactive). In the case of CC[n+]1c(/C=C/C=C/N(C(C)=O)c2ccccc2)sc2ccccc21, the inhibition is reported as 25.6% (inactive). With CC[n+]1c(/C=C/N(C)c2ccccc2)sc2ccc(Cl)cc21 the inhibition was 0.72% (inactive). With CCOc1nc(SCCOc2ccccc2)nc(N(C)C)n1 the inhibition was 21.4% (inactive). With COc1ccc(NS(=O)(=O)c2cccc(C(=O)N/N=C(\C)c3ccncc3)c2)cc1 the inhibition was -5.23% (inactive). In the case of O=Cc1ccc2ccc3cccnc3c2n1, the inhibition is reported as 9.05% (inactive). In the case of Clc1cc2cccnc2c2ccccc12, the inhibition is reported as -7.93% (inactive). For Clc1ccc2ccc3cccnc3c2n1, the inhibition was -25.7% (inactive). In the case of c1cnc2c(c1)ccc1ncccc12, the inhibition is reported as -2.85% (inactive). With O=S1(=O)NC(=NCCc2ccccn2)c2ccccc21 the inhibition was -4.92% (inactive). With Cc1ccc2cccnc2c1N the inhibition was -4.2% (inactive). For Cc1ccc2ccc3ccc(C)nc3c2n1, the inhibition was -7.29% (inactive). With Oc1c(Cl)cc(Cl)c2cccnc12 the inhibition was -14.4% (inactive). With CCc1cc(C(=O)N2CCCC(N3CCN(c4cccc(C(F)(F)F)c4)CC3)C2)n(C)n1 (stereo not given) the inhibition was -0.25% (inactive). In the case of CCO/C=C/C(O)(CNC(=O)COc1ccccc1F)C(F)(F)F (stereo not given), the inhibition is reported as -0.96% (inactive). With Cc1ccc(S(=O)(=O)N2CCN(S(=O)(=O)N3CCC(C)CC3)CC2)cc1C the inhibition was 2.71% (inactive). With CC(=O)Nc1nnc(SCC(=O)N2CCc3ccccc32)s1 the inhibition was -6.4% (inactive). For O=C(NNc1ccc(-c2csnn2)cc1)c1ccccc1C(F)(F)F, the inhibition was -23.8% (inactive). For CC1=C(C(=O)Nc2cc(C(=O)N3CCN(c4cccc(C)c4C)CC3)ccc2C)SCCO1, the inhibition was 8.75% (inactive). In the case of CN(C1=C(NC(=O)c2ccccc2)C(=O)c2ccccc2C1=O)C1CCS(=O)(=O)C1 (stereo not given), the inhibition is reported as 4.18% (inactive). For Cc1cccc(NC2=C(NC(=O)c3ccccc3)C(=O)c3ccccc3C2=O)c1, the inhibition was 28.6% (inactive). With O=C(NC1=C(Nc2ccc(F)cc2)C(=O)c2ccccc2C1=O)c1ccc(Cl)cc1 the inhibition was -4.19% (inactive). For O=C(NC1=C(Nc2ccc(Cl)cc2)C(=O)c2ccccc2C1=O)c1ccccc1, the inhibition was 12.2% (inactive). With COc1ccc(NC(=O)CN2CCN(CC(=O)Nc3ccccc3Cl)CC2)cc1Cl the inhibition was 3.53% (inactive). With COc1cccc(CC(CC(=O)O)C(=O)Nc2cc(C)ccc2C)c1 (stereo not given) the inhibition was 2.74% (inactive). With CN1C(=O)/C(=C2\SC(=S)N(NC(=O)c3cccnc3)C2=O)c2ccccc21 the inhibition was 6.82% (inactive). In the case of O=C(CNC(=O)c1ccco1)N/N=C/c1c[nH]c2ccccc12, the inhibition is reported as -1% (inactive). For Cc1c(NS(=O)(=O)c2ccc(Br)cc2)c(=O)n(-c2ccccc2)n1C, the inhibition was -8.19% (inactive). In the case of Cc1c(NN=C(C#N)C#N)c(=O)n(-c2ccccc2)n1C, the inhibition is reported as -11.5% (inactive). For CCS(=O)(=O)Nc1c(C)n(C)n(-c2ccccc2)c1=O, the inhibition was -2.8% (inactive). With Cc1c(NC(C)C)c(=O)n(-c2ccccc2)n1C the inhibition was -3.1% (inactive). With COC(=O)C(=NNc1c(C)n(C)n(-c2ccccc2)c1=O)C(=O)OC the inhibition was -4.26% (inactive). For C=CCSC(=S)Nc1c(C)n(C)n(-c2ccccc2)c1=O, the inhibition was -2.87% (inactive). In the case of Cc1c(NP(=O)(c2ccc(Br)cc2)c2ccc(Br)cc2)c(=O)n(-c2ccccc2)n1C, the inhibition is reported as -4.88% (inactive). In the case of Cc1c(C=C2C(=O)NC(=O)NC2=O)c(=O)n(-c2ccccc2)n1C, the inhibition is reported as -5.56% (inactive). With CCN(C(=O)COC(=O)CNS(=O)(=O)c1ccc2ccccc2c1)C1CCCCC1 the inhibition was -3.12% (inactive). With CCn1c(=O)[nH]c(=O)c2c(N)c(C(=O)c3ccccc3OC)sc21 the inhibition was 14.2% (inactive). In the case of CCC(CC)CN1CCC(CN2C(=O)C(=O)NC[C@@H]2[C@@H](C)CC)CC1, the inhibition is reported as -5.8% (inactive). In the case of CC(=O)c1cccc(NC(=O)C2CCN(C(=O)c3cccs3)CC2)c1, the inhibition is reported as -11.1% (inactive). With Cc1ccc(SCC(=O)OCC(=O)Nc2ccc3[nH]c(=O)[nH]c3c2)cc1C the inhibition was -0.9% (inactive). In the case of COc1ccccc1NC(=O)/C(=C\c1cccs1)NC(=O)c1ccco1, the inhibition is reported as 2.01% (inactive). With COc1ccc2c(COC(=O)CC3Sc4ccccc4NC3=O)cc(=O)oc2c1 (stereo not given) the inhibition was -3.14% (inactive). With Cc1c(NC(=O)CN2C(=O)C(=O)N(Cc3ccccc3)C2=O)c(=O)n(-c2ccccc2)n1C the inhibition was -4.35% (inactive). In the case of Cc1c(NC(=O)NCc2ccccc2)c(=O)n(-c2ccccc2)n1C, the inhibition is reported as 0.65% (inactive).

Reference: PubChem BioAssay AID504329 (Southern Research Specialized Biocontainment Screening …, 2011)
